# Results published in publication PMC11995724, “Antibiotic target discovery by integrated phenotypic and activity-based profiling of electrophilic fragments” (Cell chemical biology, 2025).
# The campaign covered roughly 3,200 compounds. About 110 (3.4%) showed an effect of 50% or more. This is one part of a sample in which strong results are shown more often than they occur.
# Tested on: T1, V. cholerae SAD30
# T1 construct: SAD30
# Design: species or system S. aureus MSSA476 (TSB) or V. cholerae SAD30 (LB); 384-well bacterial growth screen at 25 uM, OD600 relative to DMSO control
# Settings: relative growth, OD600, LB; 25 µM; inhibitor
row,Structure (SMILES),% of control remaining [%]
1,"O=C(CCl)Nc1c(Cl)cc(Cl)cc1Cl [5-B16, 2-chloro-N-(2,4,6-trichlorophenyl)acetamide]",98.3503
2,"O=C(CCl)Cc1ccc(F)cc1Cl [10-E19, 1-chloro-3-(2-chloro-4-fluorophenyl)propan-2-one]",21.0403
3,"CC(Cl)C(=O)c1ccc(F)c(F)c1 (stereo not drawn) [10-A17, 2-chloro-1-(3,4-difluorophenyl)propan-1-one]",103.955
4,"N#CC(=Cc1ccc(Cl)cc1Cl)C(=O)Nc1nccs1 [9-H19, 2-cyano-3-(2,4-dichlorophenyl)-N-(1,3-thiazol-2-yl)prop-2-enamide]",79.4697
5,"Cc1cc(C(=O)CCl)c(C)s1 [10-K16, 2-chloro-1-(2,5-dimethylthiophen-3-yl)ethan-1-one]",28.6772
6,"CC(C)N(Cc1ccc(N(C)C)cc1)C(=O)CCl [5-E06, 2-chloro-N-{[4-(dimethylamino)phenyl]methyl}-N-(propan-2-yl)acetamide]",100.2
7,"C=CC(=O)N1CCC(C(=O)NC[C@H]2C[C@@H](O)C2)(c2ccccc2)CC1 [3-O04, 4-phenyl-1-(prop-2-enoyl)-N-{[(1s,3s)-3-hydroxycyclobutyl]methyl}piperidine-4-carboxamide]",105.852
8,"O=C1C=CC(=O)N1CCc1ccccc1 [10-E20, 1-(2-phenylethyl)-2,5-dihydro-1H-pyrrole-2,5-dione]",27.5862
9,"C=CC(=O)N1CCCCC1c1nc2ccccc2n1C (stereo not shown) [3-F04, 1-[2-(1-methyl-1H-1,3-benzodiazol-2-yl)piperidin-1-yl]prop-2-en-1-one]",96.3242
10,"O=C(CCl)Nc1ccc(Cl)c(S(=O)(=O)N2CCCCC2)c1 [4-P14, 2-chloro-N-[4-chloro-3-(piperidine-1-sulfonyl)phenyl]acetamide]",110.589
11,"O=C(Cc1cccc(F)c1)N1CCSSCC1 [10-L21, 1-(1,2,5-dithiazepan-5-yl)-2-(3-fluorophenyl)ethan-1-one]",98.8116
12,"N#CC(=Cc1ccsc1)C(=O)Nc1ccccc1Cl [9-O05, N-(2-chlorophenyl)-2-cyano-3-(thiophen-3-yl)prop-2-enamide]",98.9123
13,"C=CC(=O)NCCC(=O)N1CCCN(c2cccnn2)CC1 [2-P16, N-{3-oxo-3-[4-(pyridazin-3-yl)-1,4-diazepan-1-yl]propyl}prop-2-enamide]",95.7541
14,"CCCn1c(C)cc(C=C(C#N)C(=O)Nc2ccc3c(c2)OCO3)c1C [9-G07, N-(1,3-dioxaindan-5-yl)-2-cyano-3-(2,5-dimethyl-1-propyl-1H-pyrrol-3-yl)prop-2-enamide]",88.5792
15,"COc1cc2c(cc1NC(=O)C(C)Cl)oc1ccccc12 (stereo not shown) [6-G09, 2-chloro-N-{4-methoxy-8-oxatricyclo[7.4.0.0,2,7]trideca-1(9),2(7),3,5,10,12-hexaen-5-yl}propanamide]",55.9674
16,"COc1ccc(CCN2C(=O)C=CC2=O)cc1 [10-A05, 1-[2-(4-methoxyphenyl)ethyl]-2,5-dihydro-1H-pyrrole-2,5-dione]",35.8465
17,"CN(C(=O)CCl)C1CCN(c2ccccc2F)C1=O (stereo not shown) [5-A18, 2-chloro-N-[1-(2-fluorophenyl)-2-oxopyrrolidin-3-yl]-N-methylacetamide]",104.066
18,"O=C(CCl)N(Cc1ccccc1)Cc1ccc(F)cc1 [5-I06, N-benzyl-2-chloro-N-[(4-fluorophenyl)methyl]acetamide]",81.2021
19,"CC(Cl)C(=O)N1CCn2c(C#N)ccc2C1C (stereo not shown) [6-F22, 2-(2-chloropropanoyl)-1-methyl-1H,2H,3H,4H-pyrrolo[1,2-a]pyrazine-6-carbonitrile]",96.0091
20,"C=CC(=O)N1CCN(S(=O)(=O)Cc2ccon2)CC1 [1-J07, 1-{4-[(1,2-oxazol-3-yl)methanesulfonyl]piperazin-1-yl}prop-2-en-1-one]",89.2377
21,"COC(=O)c1ccccc1NC(=O)CCl [5-B12, methyl 2-(2-chloroacetamido)benzoate]",89.6081
22,"COc1cc(Cl)c(C)cc1NC(=O)C(C#N)=CC=Cc1ccccc1 [8-A21, N-(4-chloro-2-methoxy-5-methylphenyl)-2-cyano-5-phenylpenta-2,4-dienamide]",93.0659
23,"CCOc1ccc(-n2c(C)cc(C(=O)CCl)c2C)cc1 [10-K08, 2-chloro-1-[1-(4-ethoxyphenyl)-2,5-dimethyl-1H-pyrrol-3-yl]ethan-1-one]",98.9675
24,"CCCCNC(=O)C(C#N)=Cc1ccc2c(c1)OCCO2 [9-G11, N-butyl-2-cyano-3-(2,3-dihydro-1,4-benzodioxin-6-yl)prop-2-enamide]",85.724
25,"CCN(Cc1ccc(Cl)s1)C(=O)CCl [6-M11, 2-chloro-N-[(5-chlorothiophen-2-yl)methyl]-N-ethylacetamide]",83.1169

row,Structure (SMILES),% of control remaining [%]
1,"Cc1ccc(NC(=O)C2(CNC(=O)C(C)Cl)CCCC2)cc1C (stereo not shown) [7-J13, 1-[(2-chloropropanamido)methyl]-N-(3,4-dimethylphenyl)cyclopentane-1-carboxamide]",74.8059
2,"C#CCN1C(=O)C=CC1=O [10-F09, 1-(prop-2-yn-1-yl)-2,5-dihydro-1H-pyrrole-2,5-dione]",15.1179
3,"COc1ccccc1N1C(=O)C=CC1=O [10-O10, 1-(2-methoxyphenyl)-2,5-dihydro-1H-pyrrole-2,5-dione]",26.0277
4,"O=C1CCc2cc(C(=O)CCl)ccc2N1 [10-M03, 6-(2-chloroacetyl)-1,2,3,4-tetrahydroquinolin-2-one]",23.534
5,"CC(Cl)C(=O)N1CCN(C(=O)Cc2cccc(Cl)c2)C(C)C1 (stereo not shown) [7-E20, 2-chloro-1-{4-[2-(3-chlorophenyl)acetyl]-3-methylpiperazin-1-yl}propan-1-one]",74.6737
6,"CC(Cl)C(=O)Nc1ccccc1Sc1ccccc1 (stereo not drawn) [6-H10, 2-chloro-N-[2-(phenylsulfanyl)phenyl]propanamide]",56.4224
7,"COc1ccc([N+](=O)[O-])cc1NC(=O)C(C)Cl (stereo not shown) [5-N14, 2-chloro-N-(2-methoxy-5-nitrophenyl)propanamide]",92.6342
8,"O=C(CCl)c1cc(Cl)ccc1Cl [10-E16, 2-chloro-1-(2,5-dichlorophenyl)ethan-1-one]",49.5617
9,"O=C(CCl)NC(c1cc(F)ccc1F)C(F)F (stereo not shown) [7-F22, 2-chloro-N-[1-(2,5-difluorophenyl)-2,2-difluoroethyl]acetamide]",92.5161
10,"O=C(CCl)Cc1ccc(Cl)cc1Cl [10-A15, 1-chloro-3-(2,4-dichlorophenyl)propan-2-one]",22.1313
11,"CCOC(=O)C(C#N)=Cc1ccc(N2C(=O)C=CC2=O)cc1 [10-N11, ethyl 2-cyano-3-[4-(2,5-dioxo-2,5-dihydro-1H-pyrrol-1-yl)phenyl]prop-2-enoate]",96.6297
12,"O=C1C=CC(=O)N1c1cccc([N+](=O)[O-])c1 [10-P15, 1-(3-nitrophenyl)-2,5-dihydro-1H-pyrrole-2,5-dione]",35.6906
13,"CC(Cl)C(=O)Nc1ccc(F)c(F)c1F (stereo not shown) [4-O08, 2-chloro-N-(2,3,4-trifluorophenyl)propanamide]",95.579
14,"COc1ccc(NC(=O)C(C)Cl)c([N+](=O)[O-])c1 (stereo not shown) [6-B08, 2-chloro-N-(4-methoxy-2-nitrophenyl)propanamide]",90.3972
15,"CC(C)NC(=O)C(C#N)=Cc1c(Cl)nc2ccccn12 [9-A11, 3-{2-chloroimidazo[1,2-a]pyridin-3-yl}-2-cyano-N-(propan-2-yl)prop-2-enamide]",91.8423
16,"CCN(CC)S(=O)(=O)c1cccc(NC(=O)CCl)c1 [4-M07, 2-chloro-N-[3-(diethylsulfamoyl)phenyl]acetamide]",105.931
17,"Cc1ccc(CC(=O)CCl)cc1 [10-O13, 1-chloro-3-(4-methylphenyl)propan-2-one]",100.058
18,"Cc1cc(C(=O)CCl)c(C)n1CCc1ccccc1 [10-B18, 2-chloro-1-[2,5-dimethyl-1-(2-phenylethyl)-1H-pyrrol-3-yl]ethan-1-one]",95.3828
19,"CCn1ncc(C(=O)CCl)n1 [10-E13, 2-chloro-1-(2-ethyl-2H-1,2,3-triazol-4-yl)ethan-1-one]",0
20,"COc1ccc(C2=NN(C(=O)CCl)C(c3ccc(F)cc3)C2)cc1 (stereo not shown) [4-M20, 2-chloro-1-[5-(4-fluorophenyl)-3-(4-methoxyphenyl)-4,5-dihydro-1H-pyrazol-1-yl]ethan-1-one]",100.927
21,"COCCNC(=O)C(C#N)=Cc1sccc1C [9-M17, 2-cyano-N-(2-methoxyethyl)-3-(3-methylthiophen-2-yl)prop-2-enamide]",85.9959
22,"COc1ccc(OC)c(N2C(=O)C=CC2=O)c1 [10-N15, 1-(2,5-dimethoxyphenyl)-2,5-dihydro-1H-pyrrole-2,5-dione]",24.7808
23,"C=CC(=O)NC1CS(=O)(=O)C1 [3-P18, N-(1,1-dioxo-1lambda6-thietan-3-yl)prop-2-enamide]",112.909
24,"C=CC(=O)NCCc1nc(C)cs1 [2-D05, N-[2-(4-methyl-1,3-thiazol-2-yl)ethyl]prop-2-enamide]",94.8278
